A structure can be active in one record and inactive in another. Activity calls are given as the source filed them. Rule for the calls: active = hit-call score of the fitted dose curve at least 0.9, where 1 is the maximum; inactive = score below 0.9.
Experiments:
[1] = read-out: Macrophage colony-stimulating factor (MCSF), CSF1 (gene 1435); assay: BSK_hDFCGF_MCSF: BioMAP Diversity Plus: hDFCGF Assay for Macrophage colony-stimulating factor (MCSF) Biomarker Activity (AID 2283060); conditions: primary human foreskin fibroblasts; actives raise or lower the signal
In short: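 M-CSF levels read by ELISA at 24 h post-dosing in human skin fibroblasts. Parallel cultures stained with SRB assessed cytotoxicity at the same time point; response fitted in both directions against the DMSO baseline.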

[2] = BSK_hDFCGF_SRB: Viability Assessment in the BioMAP Diversity Plus: hDFCGF Assay (AID 2283061); conditions: primary human foreskin fibroblasts;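 note: cells exposed to compound for 24 h before the read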
In short: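 Viability was read as total protein: after 10% TCA fixation, wells were stained with 0.1% sulforhodamine B and read at 560 nm. Primary human foreskin fibroblasts were dosed for 24 h, with bidirectional fitting versus DMSO.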

[3] = read-out: TIMP metallopeptidase inhibitor 1 (TIMP1), TIMP1 (gene 7076); assay: BSK_hDFCGF_TIMP1: BioMAP Diversity Plus: hDFCGF Assay for TIMP metallopeptidase inhibitor 1 (TIMP1) Biomarker Activity (AID 2283062); conditions: primary human foreskin fibroblasts; actives raise or lower the signal
In short: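 TIMP-1 measured by ELISA 24 h after chemical dosing of primary human skin fibroblasts, with gain or loss fitted relative to DMSO. Parallel SRB staining (560 nm) monitored overt cytotoxicity.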

[4] = read-out: Monokine induced gamma interferon (MIG), CXCL9 (gene 4283); assay: BSK_hDFCGF_MIG: BioMAP Diversity Plus: hDFCGF Assay for Monokine induced gamma interferon (MIG) Biomarker Activity (AID 2283063); conditions: primary human foreskin fibroblasts; actives raise or lower the signal
In short: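 Human primary foreskin fibroblasts in the hDFCGF system, exposed to test chemical for 24 h; MIG measured by ELISA. Bidirectional curve fitting against DMSO negative control as activity baseline.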

[5] = read-out: Matrix Metallopeptidase 1 (MMP1), MMP1 (gene 4312); assay: BSK_hDFCGF_MMP1: BioMAP Diversity Plus: hDFCGF Assay for Matrix Metallopeptidase 1 (MMP1) Biomarker Activity (AID 2283064); conditions: primary human foreskin fibroblasts; actives raise or lower the signal
In short: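 Primary human foreskin fibroblasts exposed to chemicals for 24 h; MMP1 measured by ELISA. Cytotoxicity tracked by SRB staining in parallel cultures; bidirectional fit relative to DMSO.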

[6] = read-out: Vascular cell adhesion molecule 1 (VCAM1), VCAM1 (gene 7412); assay: BSK_hDFCGF_VCAM1: BioMAP Diversity Plus: hDFCGF Assay for Vascular cell adhesion molecule 1 (VCAM1) Biomarker Activity (AID 2283065); conditions: primary human foreskin fibroblasts; actives raise or lower the signal;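 for AC50: VCAM-1 protein level quantified by ELISA after 24 h chemical exposure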
In short: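 ELISA readout of VCAM-1 on human dermal fibroblast primary cultures, 24 h after chemical exposure. Gain or loss of signal fitted in both directions against DMSO baseline.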

[7] = read-out: Plasminogen activator inhibitor-1 (PAI1), SERPINE1 (gene 5054); assay: BSK_hDFCGF_PAI1: BioMAP Diversity Plus: hDFCGF Assay for Plasminogen activator inhibitor-1 (PAI1) Biomarker Activity (AID 2283066); conditions: primary human foreskin fibroblasts; actives raise or lower the signal
In short: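 Human foreskin fibroblasts in the hDFCGF system were dosed with compound for 24 h; PAI-1 was quantified by ELISA. Bidirectional curve fitting used DMSO as negative control and baseline.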

[8] = read-out: Intercellular Adhesion Molecule 1 (ICAM1), ICAM1 (gene 3383); assay: BSK_KF3CT_ICAM1: BioMAP Diversity Plus: KF3CT Assay for Intercellular Adhesion Molecule 1 (ICAM1) Biomarker Activity (AID 2283067); conditions: primary human keratinocytes with fibroblasts; actives raise or lower the signal
In short: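 Cell-surface ICAM-1 was measured by ELISA 24 h after dosing primary human skin keratinocytes co-cultured with fibroblasts. Parallel SRB staining tracked overt cytotoxicity. Gain or loss of signal was fitted relative to DMSO.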

[9] = BSK_KF3CT_SRB: Viability Assessment in the BioMAP Diversity Plus: KF3CT Assay (AID 2283069); conditions: primary human keratinocytes with fibroblasts;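 note: total protein by sulforhodamine B staining as a cytotoxicity measure; read 24 h after compound addition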
In short: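 Human keratinocyte and foreskin fibroblast co-culture exposed to chemical for 24 h. Total protein measured in parallel cultures by 0.1% sulforhodamine B staining after 10% TCA fixation, read at 560 nm; bidirectional fit relative to DMSO.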

[10] = read-out: Interleukin-1 alpha (IL1a), IL1A (gene 3552); assay: BSK_KF3CT_IL1a: BioMAP Diversity Plus: KF3CT Assay for Interleukin-1 alpha (IL1a) Biomarker Activity (AID 2283070); conditions: primary human keratinocytes with fibroblasts; actives raise or lower the signal
In short: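 Primary human keratinocyte plus foreskin fibroblast co-culture, dosed and measured at 24 h in 96-well plates. IL-1a level quantified by ELISA; bidirectional fit relative to DMSO.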

[11] = read-out: TIMP metallopeptidase inhibitor 2 (TIMP2), TIMP2 (gene 7077); assay: BSK_KF3CT_TIMP2: BioMAP Diversity Plus: KF3CT Assay for TIMP metallopeptidase inhibitor 2 (TIMP2) Biomarker Activity (AID 2283071); conditions: primary human keratinocytes with fibroblasts; actives raise or lower the signal
In short: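 Human primary keratinocyte/foreskin fibroblast co-culture dosed with chemical and sampled at 24 h. TIMP-2 levels quantified by ELISA; bidirectional fitting against DMSO negative control as baseline.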

[12] = read-out: Transforming growth factor beta 1 (TGFb1), TGFB1 (gene 7040); assay: BSK_KF3CT_TGFb1: BioMAP Diversity Plus: KF3CT Assay for Transforming growth factor beta 1 (TGFb1) Biomarker Activity (AID 2283072); conditions: primary human keratinocytes with fibroblasts; actives raise or lower the signal
In short: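 Human keratinocyte plus foreskin fibroblast primary co-culture, dosed with chemical for 24 h. TGF-b1 quantified by ELISA. Activity fitted bidirectionally against DMSO negative control as baseline.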

[13] = read-out: C-C motif chemokine 2 (Homo sapiens) (UniProt P13500); assay: BSK_KF3CT_MCP1: BioMAP Diversity Plus: KF3CT Assay for Monocyte Chemoattractant Protein 1 (MCP1/CCL2) Biomarker Activity (AID 2283073); conditions: primary human keratinocytes with fibroblasts; actives raise or lower the signal
In short: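 ELISA read-out of MCP-1, 24 h post-dose, in primary human skin keratinocytes co-cultured with fibroblasts. Parallel SRB staining monitors cytotoxicity; changes fitted both directions relative to DMSO.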

[14] = read-out: Matrix Metallopeptidase 9 (MMP9), MMP9 (gene 4318); assay: BSK_KF3CT_MMP9: BioMAP Diversity Plus: KF3CT Assay for Matrix Metallopeptidase 9 (MMP9) Biomarker Activity (AID 2283074); conditions: primary human keratinocytes with fibroblasts; actives raise or lower the signal;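 for AC50: MMP9 protein level quantified by ELISA in the co-culture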
In short: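 Human keratinocyte and foreskin fibroblast co-culture exposed to chemicals for 24 h; MMP9 biomarker measured by ELISA, bidirectional fitting relative to DMSO; cytotoxicity tracked by SRB total protein staining in parallel cultures.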

[15] = read-out: urokinase plasminogen activator (uPA), PLAU (gene 5328); assay: BSK_KF3CT_uPA: BioMAP Diversity Plus: KF3CT Assay for urokinase plasminogen activator (uPA) Biomarker Activity (AID 2283075); conditions: primary human keratinocytes with fibroblasts; actives raise or lower the signal
In short: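 Primary human keratinocyte/foreskin fibroblast co-culture exposed to chemical; uPA measured by ELISA at 24 h. Bidirectional fit versus DMSO, with parallel SRB total-protein staining for cytotoxicity.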

[16] = read-out: CD40, CD40 (gene 958); assay: BSK_LPS_CD40: BioMAP Diversity Plus: LPS Assay for CD40 Biomarker Activity (AID 2283076); conditions: primary human HUVEC with PBMC; actives raise or lower the signal
In short: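 In the LPS system of human endothelial cells with peripheral blood mononuclear cells, CD40 levels were read by ELISA 24 h post-treatment. Signal changes in either direction were fitted against the DMSO baseline, with parallel SRB protein staining.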

[17] = read-out: E-selectin (Homo sapiens) (UniProt P16581); assay: BSK_LPS_Eselectin: BioMAP Diversity Plus: LPS Assay for Eselectin Biomarker Activity (AID 2283077); conditions: primary human HUVEC with PBMC; actives raise or lower the signal
In short: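 E-selectin ELISA on LPS-stimulated endothelial cell/PBMC co-cultures, read 24 h post-treatment; gains and losses fitted against DMSO. Parallel SRB staining (0.1% SRB after 10% TCA fixation, 560 nm) flags overt cytotoxicity.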

[18] = read-out: Interleukin-8 (IL8), CXCL8 (gene 3576); assay: BSK_LPS_IL8: BioMAP Diversity Plus: LPS Assay for Interleukin-8 (IL8) Biomarker Activity (AID 2283078); conditions: primary human HUVEC with PBMC; actives raise or lower the signal
In short: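 ELISA read-out of IL-8 after 24 h chemical treatment of LPS-activated endothelial/PBMC human primary co-cultures. Changes either up or down relative to DMSO; overt cytotoxicity checked by sulforhodamine B staining in parallel wells.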

[19] = BSK_LPS_SRB: Viability Assessment in the BioMAP Diversity Plus: LPS Assay (AID 2283079); conditions: primary human HUVEC with PBMC;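 note: total protein by sulforhodamine B absorbance as a cytotoxicity measure; measured one day after compound addition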
In short: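 SRB viability endpoint: cells fixed with 10% TCA, stained with 0.1% SRB, read at 560 nm, 24 h post-dose. HUVEC/PBMC co-culture; signal change in either direction scored relative to DMSO.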

[20] = read-out: Interferon-gamma inducible Protein 10 (IP10), CXCL10 (gene 3627); assay: BSK_KF3CT_IP10: BioMAP Diversity Plus: KF3CT Assay for Interferon-gamma inducible Protein 10 (IP10) Biomarker Activity (AID 2283068); conditions: primary human keratinocytes with fibroblasts; actives raise or lower the signal
In short: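 In a primary skin co-culture of keratinocytes and fibroblasts, IP-10 is quantified by ELISA at 24 h after dosing. SRB staining of parallel wells monitors overt toxicity. Curves are fitted both directions against DMSO.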

Measured: AC50

E-selectin (Homo sapiens), sequence (P16581 whole entry, looked up): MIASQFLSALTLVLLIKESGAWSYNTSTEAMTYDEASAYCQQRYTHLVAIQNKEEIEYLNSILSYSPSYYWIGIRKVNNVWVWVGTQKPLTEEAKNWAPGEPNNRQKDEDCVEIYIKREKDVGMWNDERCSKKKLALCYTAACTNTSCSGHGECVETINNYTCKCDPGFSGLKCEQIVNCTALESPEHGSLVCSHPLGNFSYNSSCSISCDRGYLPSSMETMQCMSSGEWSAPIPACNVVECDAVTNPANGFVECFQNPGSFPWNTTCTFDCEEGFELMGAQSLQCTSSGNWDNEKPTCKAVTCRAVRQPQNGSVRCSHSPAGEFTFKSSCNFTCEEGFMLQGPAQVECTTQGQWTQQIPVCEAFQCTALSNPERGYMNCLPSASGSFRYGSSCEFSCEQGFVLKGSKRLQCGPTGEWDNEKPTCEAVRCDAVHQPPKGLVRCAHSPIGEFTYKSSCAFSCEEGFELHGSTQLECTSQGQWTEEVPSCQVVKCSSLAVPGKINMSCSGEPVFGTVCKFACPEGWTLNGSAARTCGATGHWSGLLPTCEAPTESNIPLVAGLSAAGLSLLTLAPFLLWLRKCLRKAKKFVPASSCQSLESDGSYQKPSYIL

CC(C)=CC1C(C(=O)OCN2C(=O)C3=C(CCCC3)C2=O)C1(C)C (configuration not stated)
active: [1] 27.6 µM | [2] 30.7 µM | [4] 33.5 µM | [6] 25.8 µM | [7] 30.7 µM | [14] 3.97 µM | [16] 11.4 µM | [17] 35.1 µM | [18] 26.9 µM
not listed: [20]
inactive: all other assays above

COP(=O)(OC)SCn1c(=O)oc2cc(Cl)cnc21
active: [1] 10.4 µM | [2] 13.8 µM | [3] 12 µM | [4] 19.3 µM | [5] 30.6 µM | [6] 16.3 µM | [7] 17 µM | [8] 18 µM | [20] 16.5 µM | [9] 14.9 µM | [13] 31.3 µM | [14] 25.8 µM | [15] 20 µM | [16] 19.8 µM | [17] 19.1 µM | [18] 20 µM | [19] 20 µM
inactive: [10] | [11] | [12]

Nc1c(Cl)cc([N+](=O)[O-])cc1Cl
active: [5] 4.71 µM
inactive: all other assays above

CCOP(=S)(OCC)OC(Cl)C(Cl)(Cl)Cl (configuration not stated)
active: [1] 31.8 µM | [6] 29.4 µM | [9] 26.7 µM
inactive: all other assays above

CN(C)[C@@H]1C(=O)C(C(N)=O)=C(O)[C@@]2(O)C(=O)C3=C(O)c4c(O)cccc4[C@@](C)(O)[C@H]3[C@H](O)[C@@H]12
active: [1] 23.3 µM | [4] 31.6 µM | [6] 28.6 µM
inactive: [1] | [2] | [3] | [4] | [5] | [6] | [7] | [8] | [20] | [9] | [10] | [11] | [12] | [13] | [14] | [15] | [16] | [17] | [18] | [19]

Reference: PubChem BioAssay (EPA / NIEHS)
